The text below walks through data of PubChem BioAssay AID1347426 (Functional Genomics Laboratory (NCATS/FGL), 2020).

In all, about 31,000 sequences went through this assay and about 1,400 (4.5%) were called active. Only a selection was taken, and actives are over-represented in it overall. Values without a mark were called inactive.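 The calls were made as follows: active = median seed-adjusted z-score above 1 or below -1; inactive = the rest.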

A short description of the experiment: Novel Modifiers of Survival Motor Neuron (SMN) Protein: Gene Identification via Genome-wide siRNA Screen.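 Also: luminescence tracks full-length SMN protein made from the SMN2 reporter.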 Particulars: HEK293T SMN2-luciferase reporter, siRNA knockdown, 72 h; actives lie on both sides. The gist of the method: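 Steps: spot 1 pmol siRNA, add Lipofectamine RNAiMax in serum-free DMEM, seed HEK293T SMN2–luciferase reporter cells; incubate 72 h at 37 °C; add ONE-Glo; normalize luminescence to control siRNA, log10, MAD. Candidates: |MAD| > 1.0.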
In general terms: Reporter assays use an easily measured gene product as a stand-in for the process of interest.
On to GCAUAUUAAGGAGACCUAUTT against HSD17B6, for which the median seed-adjusted z-score was 0.573.
For the sequence GUGUGAGGGUUGAACUCAATT against EGLN1, the median seed-adjusted z-score was 2.05 (active).
Consider CUCUUUAGCCGCUUCAUUATT against FMNL1, for which the median seed-adjusted z-score is -0.3.
With GGUCUAGCCUUGAUCAGAATT against SHROOM3 the figure was 0.779.
GGCAUGACCUCAUCACAGUTT against RNASE7: the median seed-adjusted z-score is 1.07 (active).
As for GACCUACUCUAGUGACAGATT against TRERF1, the figure is -0.0952; as for GUCAGUUGUUAGAACAUAATT against TRIM24, -0.22.
With GGUCUAUACAGAGUCAAUATT against MRCL3 the figure was -0.00909; with CAACAAGUGUAACGACGAUTT against SMPD3, -0.0115; with GCUGGUUACUUAUCACCAATT against TPH1, -0.055.
As for ACUGCAAUCUGUUGCCCAATT against CLIC5, the figure is 0; as for CGUGUCAAAUAUUGGAUUATT against KLB, 0.221; as for CUGUUGGUAUUGUCCACAATT against MAL, 0.0733.
As to AGAUCUACCCAGACCCGGATT against TRAF4, the median seed-adjusted z-score is -1.16 (active).
With GAAGGAUCUCAAACUCGAATT against NECAB1 the figure was 0.0268; with GCAUUGCCUCUAUACCAGATT against MALT1, 0.442; with GCAGUAAUAUUUAUCUCUUTT against SUCNR1, 0.
With CAAGCUCCAUUUUGAAUCATT against SRR the figure was -0.256; with AAGACAUGAUGUUCCACAATT against ADCY6, -0.0652.
As for GUUAUCCUCUAAUUGAUAATT against B3GALNT1, the figure is 0.128; as for CCACCCUAGUUAGACAUCATT against ZNF419, 0.0405.
Regarding GGAUGAUAAUGCUAAUCCATT against PPP1R3A, the median seed-adjusted z-score was -0.241.
Take GCCUCGUUCUGAAGACGAUTT against LIPC: the median seed-adjusted z-score was 0.244.
For GAAUCUACAGGAAACGAGATT against SETD8, the median seed-adjusted z-score was -1.52 (active).
With GGUUGCGGCUCAGAACAAATT against OAS3 the figure was 0.147.
Take CCACAGAGGCUAUGCUAAATT against ACE: the median seed-adjusted z-score is 0.0874.
Take CCUUCAAGCUGCAGACUAATT against THBS4: the median seed-adjusted z-score is -0.28.
With CCAACUCAUUGAUAGGGAUTT against PRPH2 the figure was 0.0931; with GCAUUUGCCCAGUUCAUGATT against RBM28, 0.649.
With GGAAAAUCAUCUUAUCAGATT against TEAD1 the figure was 1.31 (active).
As for GGUGUUGUCUUGAGGUACATT against ADAMTS1, the figure is 0.173; as for CAAACGAUCUGAAGGUGAATT against AKTIP, -0.194; as for CCAAAACAGUGGAGAGAGATT against BIN3, 0.16.
In the case of GCAAUUAACAAUUAUCGAUTT against RNASE3, the median seed-adjusted z-score was 0.588.
As for CAGCUGUUCUCAUAUGCUATT against ATP5G3, the figure is 0.
Turning to GGAGUGCAAAAGGAACGAATT against APIP, the median seed-adjusted z-score is -0.0945.
As for GAACCGACAAAAGUAGAUATT against RARB, the figure is 0.409.
As for GAACUGAUAUCUGAAGAGATT against MLPH, the figure is -1.2 (active); as for GGAAGGUGAUUGAUCCUAATT against HNRNPD, 0.504; as for GACCCGUUUAUACAACAAATT against MX2, -0.0346.
As for GGACAACUAUGGUAAGAAATT against TCF7L1, the figure is -0.251; as for CGAGUAUGGUUUCCGCAAATT against UHMK1, -0.269.
In the case of CUGUGAGAAUUGUUGCUCUTT against TRIP6, the median seed-adjusted z-score is 1.03 (active).
In the case of CGAUGGACAGUGUCUCUUATT against ALG6, the median seed-adjusted z-score is 0.106.
With GCAACGGUGCUUUCCCAGATT against CASKIN1 the figure was 0.555.
As for AAGUUAGUCCUAAAGUGUATT against UCHL1, the figure is -0.421; as for CGUGUUAGUGAAUAAAGUATT against ZNF771, 0.108; as for CCCUGCUCCUCACUCAUUUTT against KRTAP5-5, -1.07 (active).
Consider CCGGGUUAAUUACCACCUUTT against MTHFR, for which the median seed-adjusted z-score was 0.
Take GCCUGGAAUUCUACCGCUATT against SLC29A1: the median seed-adjusted z-score was 0.117.
As for GGUUUUAGACCACACUAAATT against MSH3, the figure is 0.428; as for GGAUUUAUCAGAACCUUUATT against SLC25A15, -0.0116.
As for UGGAAUCUGUGGUAAAGAATT against HGS, the figure is 1.16 (active); as for GCAAUAGUCCCAAAAGCAATT against CD6, -0.33.
In the case of GAAAGACGAGCUUUACCUATT against GSK3A, the median seed-adjusted z-score was 0.248.
Turning to GCAACAUAUGGGAAUUAGATT against MEIS1, the median seed-adjusted z-score is 0.
For GUGCGGUAGCUACUUGUUUTT against RRAD, the median seed-adjusted z-score was -0.267.
For GUCACGUCUUGAUACCUCUTT against ACAD8, the median seed-adjusted z-score was 1.06 (active).
In the case of GAACUAGGAUUUCAUAGCATT against LGR5, the median seed-adjusted z-score was 0.
As to CCAAAGUGGGUGUCAACGATT against BGN, the median seed-adjusted z-score was 0.376.
With GCUAUUGAGUUUGCCCAAATT against ADHFE1 the figure was 0.418; with UAGGGAAGCUGAAAGUGCATT against OXER1, -0.471.
As for CUGUGAAAAUGGGACGGGATT against NDUFA6, the figure is -0.457; as for UGAUUUACCUGAGCUGUAATT against GSTT2, 0.0298.
Regarding GCUCCGAAGUGGUGAUCAATT against CHRM1, the median seed-adjusted z-score was 1.1 (active).
With GCUUUUCUCUUACAAUUCATT against ZNF557, the median seed-adjusted z-score is -0.197.
With CGUCUUUCCAGAAUUCAAATT against HGS, the median seed-adjusted z-score was 1.16 (active).
With GAGACUAUAUCUACAUGAATT against SLITRK3 the figure was -0.564; with GCUUUGCUCUGUACCCUGATT against CTSK, 0.0972; with GGAGAUACCAGGAACCCAATT against SLC7A13, 0.121.
In the case of GGGUAGGUGAUAUCCAUAUTT against ZBTB5, the median seed-adjusted z-score was 0.314.
As for AGCCUGUGAUGACUACAGATT against MGP, the median seed-adjusted z-score is -0.0854.
On to GGAUGGCAGGGAUUCCGAATT against ZNF213, for which the median seed-adjusted z-score was 1.37 (active).
CAAAGGUUAUUCUGCAUAUTT against CTSO: the median seed-adjusted z-score was 0.322.
For ACUGACAUUUUUCAACUCATT against ALDH1L1, the median seed-adjusted z-score is 0.0289.
Turning to GCAACUCCAGCCUAAUUAATT against ZNF792, the median seed-adjusted z-score was 0.
As for CUACCUUACUUUAACAUUATT against KCNS3, the figure is 0.103; as for CGAAAGGAAACCUAACGAATT against HIVEP2, 0.294.
As for GAGAAACCUUUAUUCGAUATT against GLULD1, the figure is -0.332; as for GCUUUAUGUGGGCUCAUUATT against RBM39, -1.82 (active).
As for GCGAGUGUGAGAAAACAUUTT against ZFP3, the figure is 0; as for GCAGCGAGUCAGUAACUUUTT against SUPT4H1, -1.01 (active).
With CCACUGUACUGAGUGACCATT against HECTD3, the median seed-adjusted z-score is 0.
As for GCGACUACCUGUUUCAACATT against PELO, the figure is 0.394.
With CCACUGGGCUAAUUCUACATT against ALPPL2 the figure was 0.331; with GACUGUCGCUGGUUGGAGATT against ACPT, -0.114.
As for CCUCGAGGAGAUUAACAAATT against NPEPL1, the figure is 1.12 (active).
With GACCUGGGCUUAGACAGUUTT against NDUFAB1, the median seed-adjusted z-score was -0.282.
With GAGGUAAGAUGGAUGAAGATT against ACSM1 the figure was 0.658; with CGAGCUACAGGAACAUCUUTT against LSS, -0.302.
With GGACAAUAGACUUUAGAGATT against NCALD, the median seed-adjusted z-score was 0.
Take GACAGUCACUGAGCAUAGATT against PKD1L2: the median seed-adjusted z-score is -1.17 (active).
As for GUAUAUGACUGUACACUCATT against AGPAT4, the figure is 0.149; as for GGUCAACGAUGACAACCGATT against ITGB4, -0.226.
As for CGAUAAAGACGGAUUCUAATT against MATK, the median seed-adjusted z-score was -0.754.
Take CAGCUGUAGUUCUAACUAUTT against ZNF23: the median seed-adjusted z-score is -0.106.
For the sequence CAGUGGAUAUCAAGCUUAATT against OPA1, the median seed-adjusted z-score is -0.182.
With GGGAAUGACUGGAAGACGATT against TTF1 the figure was 1.76 (active); with GAGCCGUACUAUGACCUGATT against SSTR2, -0.162.
GCGAAAUUUUGGAUAUCAATT against KIF23: the median seed-adjusted z-score is -0.449.
